Here are results for 20 molecules from the supplement of paper PMC10127200.

Test in all cases: Euclidean distance of Cell Painting phenotypic profile (signed KS, 77 features) to DMSO centroid (dimensionless distance); 5 or 10 uM (library dependent); higher = stronger phenotypic change vs DMSO (phenoactivity)
Holding throughout (conditions): 48 h

One assay concerns 786-O. An outline of the steps:
(§1)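 Phenoactivity is defined as the Euclidean distance from a compound profile to the median vehicle profile. Each profile comprised 77 Harmony features, scored as signed Kolmogorov-Smirnov statistics versus same-plate vehicle wells, then plate-position corrected, correlation-weighted and replicate-averaged at the top dose. Five cancer lines and one healthy fibroblast line were exposed to library compounds for 48 h at 10 or 5 uM (0.1% DMSO final).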

Another assay concerns A549. The gist of the method:
as §1

For the next assay, the system named is DU145. An outline of the steps:
as §1

The subject of the next assay is FB. An outline of the steps:
as §1

Another assay relates to HEPG2. The gist of the method:
as §1

For a further assay, the system named is OVCAR4. The gist of the method:
as §1

Counter-ions that a name gives are not always drawn.

On to `Nc1ccc(-c2ccc3ncc4ccc(=O)n(-c5cccc(C(F)(F)F)c5)c4c3c2)cn1` [Torin 2], for which the Euclidean distance in the assay on 786-O was 5.09; in the assay on A549 it was 3.59; in the assay on DU145, 1.08; with FB, 1.45; in the assay with HEPG2, 1.26; with OVCAR4, 2.88.
Consider `C=C[C@@]1(C)CC(=O)[C@]2(O)[C@@]3(C)[C@@H](O)CCC(C)(C)[C@@H]3[C@H](O)[C@H](OC(C)=O)[C@@]2(C)O1` [Forskolin], for which the Euclidean distance in the assay on 786-O worked out at 1.79; in the assay with A549, 1.04; in the assay with DU145 it was 1.39; with FB it was 1.18; in the assay on HEPG2, 1.34; in the assay with OVCAR4 it was 1.23.
In the case of `COc1ccc2cc3[n+](cc2c1OC)CCc1cc2c(cc1-3)OCO2` [Berberine Sulfate], the Euclidean distance in the assay with 786-O is 1.66; with A549 it was 2.46; in the assay on DU145, 1.4; with FB, 2.36; with HEPG2 it was 1.68; with OVCAR4 it was 2.08.
On to `CC(C)OC(=O)C1=CN(C(=O)c2ccc(F)c(F)c2)CC(C)(C)c2c1[nH]c1ccccc21`, for which the Euclidean distance in the assay on 786-O came to 0.816; in the assay with A549, 0.896; in the assay with DU145, 0.818; in the assay with FB, 0.982; with HEPG2, 1.22; with OVCAR4, 1.07.
In the case of `NC(=O)[C@@H](CCC(F)(F)F)N(Cc1ccc(-c2ncon2)cc1F)S(=O)(=O)c1ccc(Cl)cc1`, the Euclidean distance is 2.13 in the assay with 786-O; 1.14 in the assay with A549; 1.04 in the assay with DU145; 2.28 with FB; 1.48 with HEPG2; 0.855 with OVCAR4.
In the case of `O=C([O-])c1ccccc1O.[Na+]` [Sodium salicylate], the Euclidean distance in the assay with 786-O worked out at 0.657; in the assay with A549 it was 0.529; with DU145, 0.888; with FB, 0.714; in the assay with HEPG2, 0.709; with OVCAR4, 0.92.
As to `Nc1ncn([C@H]2C[C@H](O)[C@@H](CO)O2)c(=O)n1` [Decitabine], the Euclidean distance in the assay on 786-O worked out at 1.92; in the assay on A549 it was 1.42; in the assay with DU145, 1.18; with FB, 1.43; with HEPG2, 1.56; with OVCAR4 it was 1.55.
Take `CNC(=O)c1ccc(N2C(=S)N(c3ccc(C#N)c(C(F)(F)F)c3)C(=O)C2(C)C)cc1F` [Enzalutamide (MDV3100)]: the Euclidean distance amounted to 0.957 with 786-O; 1.37 in the assay on A549; 1.2 with DU145; 1.38 in the assay with FB; 0.965 in the assay on HEPG2; 1.18 in the assay with OVCAR4.
Regarding `Oc1ccc(OC2CCCCO2)cc1` (stereo not given) [Deoxyarbutin], the Euclidean distance with 786-O was 1.11; in the assay on A549 it was 0.699; in the assay on DU145, 1.16; with FB, 1.24; with HEPG2 it was 1.02; in the assay on OVCAR4, 1.45.
As to `Cc1c(-c2ccnn2C)cc(C(=O)NCc2ccc(S(C)(=O)=O)cn2)c(=O)n1-c1cccc(C(F)(F)F)c1` [Alvelestat (AZD9668)], the Euclidean distance in the assay with 786-O was 1.01; with A549 it was 1.73; in the assay on DU145, 1.04; in the assay with FB it was 1.06; in the assay with HEPG2, 0.869; in the assay with OVCAR4 it was 0.81.
In the case of `CC(C)(C(=O)O)c1ccc(C(O)CCCN2CCC(C(O)(c3ccccc3)c3ccccc3)CC2)cc1` (stereo not given) [Fexofenadine HCl], the Euclidean distance in the assay on 786-O came to 1.52; in the assay on A549, 0.838; with DU145, 0.779; with FB it was 0.629; in the assay with HEPG2, 0.305; in the assay with OVCAR4 it was 1.91.
For `Nc1nc2ccc(OC(F)(F)F)cc2s1` [Riluzole], the Euclidean distance with 786-O was found to be 1.03; in the assay with A549 it was 0.891; in the assay with DU145 it was 2.58; in the assay with FB it was 1.3; in the assay on HEPG2, 0.688; in the assay with OVCAR4, 0.739.
Turning to `CNCc1ccc(-c2cc(-c3nc(-c4ccc(S(=O)(=O)C(C)C)cc4)cnc3N)on2)cc1`, the Euclidean distance is 3.55 with 786-O; 3.91 in the assay with A549; 3.77 in the assay on DU145; 4.87 with FB; 3.55 in the assay on HEPG2; 4.32 in the assay on OVCAR4.
On to `CC(C)NCC(O)COc1ccc(CCOCC2CC2)cc1` (stereo not given) [Betaxolol], for which the Euclidean distance with 786-O was determined as 0.891; in the assay with A549, 0.384; in the assay on DU145 it was 0.799; in the assay with FB, 0.967; in the assay with HEPG2, 1.64; in the assay on OVCAR4 it was 1.14.
For the molecule `OCC1=C[C@@H](O)[C@@H]2C=CO[C@@H](O[C@@H]3O[C@H](CO)[C@@H](O)[C@H](O)[C@H]3O)[C@H]12` [Aucubin], the Euclidean distance is 0.893 with 786-O; 0.414 in the assay with A549; 2.53 in the assay with DU145; 0.949 in the assay with FB; 0.503 in the assay with HEPG2; 1.5 with OVCAR4.
Turning to `Cc1nccn1CC1CCc2c(c3ccccc3n2C)C1=O` (stereo not given) [Ondansetron HCl], the Euclidean distance in the assay on 786-O was determined as 1.31; with A549, 1.62; in the assay with DU145, 1.01; with FB, 1.16; in the assay on HEPG2, 0.865; with OVCAR4 it was 0.943.
For the molecule `CC[C@@H](Nc1c(Nc2cccc(C(=O)N(C)C)c2O)c(=O)c1=O)c1ccc(C)o1`, the Euclidean distance in the assay on 786-O amounted to 1.24; with A549 it was 0.692; in the assay on DU145 it was 0.995; with FB, 0.605; in the assay with HEPG2, 0.633; in the assay with OVCAR4, 0.96.
For the molecule `COc1ccccc1N1CCN(CCN2C(=O)CC3(CCCC3)CC2=O)CC1`, the Euclidean distance in the assay with 786-O amounted to 1.45; in the assay with A549, 1.72; in the assay with DU145 it was 1.3; in the assay with FB, 1.24; in the assay on HEPG2, 1.77; in the assay on OVCAR4, 1.54.
As to `CCN(CC)Cc1cc(Nc2ccnc3cc(Cl)ccc23)ccc1O` [Amodiaquine hydrochloride], the Euclidean distance in the assay on 786-O was 2.94; in the assay on A549, 2.7; in the assay with DU145, 1.67; with FB it was 3.45; in the assay with HEPG2, 2.69; in the assay with OVCAR4 it was 2.51.
With `CNC(=O)c1cc(Oc2ccc(NC(=O)Nc3ccc(Cl)c(C(F)(F)F)c3)c(F)c2)ccn1` [Regorafenib (BAY 73-4506)], the Euclidean distance was 1.82 with 786-O; 2.6 with A549; 1.66 in the assay with DU145; 1.6 in the assay on FB; 1.42 in the assay with HEPG2; 1.63 in the assay on OVCAR4.
